Compound activity (PubChem)
TRHR agonist: qHTS for Small Molecule Agonists and Allosteric Enhancers of Human TRH Receptor: Primary Screen for Agonists. Thyrotropin-releasing hormone receptor (Homo sapiens), P34981. activation, % at 2 µM. TRHR cells, calcium flux fluo-8, FDSS agonist mode. hit rate 0.18% among 360,000; in the data active means activation above about 30%; further: 0% is about no effect
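Steps: seed TRHR cells overnight; add fluo-8 no-wash Ca dye, RT 30 min–1.5 h; record 10 s baseline; pin-transfer compounds; monitor fluorescence 1 cycle/s for the agonist window. Calcium increases flag candidate agonists.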
GLP1R ag: qHTS of GLP-1 Receptor Agonists | Glucagon-like peptide 1 receptor (Homo sapiens), P43220 | HEK293 GLP-1R CRE-luciferase, luminescence, 4-6 h; cells express a hypersensitive GLP-1R form | Potency, µM (top dose mostly 45.6 µM), without a hit: top-dose activation, usual class: activators | hit rate 0.007% among 380,000 | AID 624172, 2012; further: potency means the concentration at half of the fitted maximal effect; % of control where 0% means no effect
TRHR enhancer: qHTS for Small Molecule Agonists and Allosteric Enhancers of Human TRH Receptor: Primary Screen for Enhancers. Thyrotropin-releasing hormone receptor (Homo sapiens), P34981. TRHR cells, fluo-8 calcium fluorescence, EC20 TRH enhancement. enhancement, % at 2 µM. hit rate 0.66% among 360,000; in the data active means enhancement above about 30%; further: 0% is about no effect
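Enhancer read-out: after compound pinning and an initial kinetic agonist-mode read, an EC20 of TRH (10 nM final) was injected and fluo-8 calcium signal (Ex 480/Em 530) followed at 1 s/cycle for 100 cycles in TRHR-expressing cells.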
HEK293 tox: qHTS of GLP-1 Receptor Inverse Agonists: Cytotox Screen; HEK293 cAMP-luciferase reporter cells, luminescence, 24 h; Potency, µM (top dose mostly 38.3 µM), inactives show top-dose activity change, negative = inhibition, actives largely listed as inhibitors; hit rate 0.13% among 410,000; AID 624418, 2012;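 further: loss of luciferase light is scored as toxicity; potency means the concentration at half of the fitted maximal effect; on the % scale 0 is the no-effect control and ±100 the full control effect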
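Quantitative HTS format, 1536 wells, 200 cells/uL seeded. Compounds: 23 nL, 24 h, 37 °C. Detection: luciferase reagent, luminescence at 12 min RT; decreased signal taken as cytotoxic.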
GLP1R inv ag: qHTS of GLP-1 Receptor Inverse Agonists (Inhibition Mode); HEK293 GLP-1R CRE-luciferase, luminescence, 24 h; GLP-1R form is constitutively active; Potency, µM (doses to about 38.3 µM), for the others: top-dose activity change, negative = inhibition, hits mostly inhibitors; hit rate 1.6% among 410,000; AID 624417, 2012; further: potency means the concentration at half of the fitted maximal effect; on the % scale 0 is the no-effect control and ±100 the full control effect; nearly all actives have a fitted effect of over 55% in size
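Inverse agonism was detected as reduced cAMP-driven luciferase luminescence after 24 h compound treatment. The cells were HEK293 clones expressing constitutively active human GLP-1R with the reporter. Reporter-only and GPR119 cell lines served as counterscreen controls.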
PTHR1 ag: qHTS for PTHR1 Agonists: Primary Screen. HEK293 GP2 PTHR1 cells, GloSensor cAMP luminescence, 1 h. Parathyroid hormone/parathyroid hormone-related peptide receptor (Homo sapiens), Q03431. AID 743266, 2014. hit rate 0.075% among 410,000. Potency, µM (titrated, usually from 115 µM), for the others: at the highest dose activation, most hits filed as activators; further: potency means the concentration at half of the fitted maximal effect; nearly all actives have a fitted effect of over 55% in size
Target sequence (Q03431 whole entry, looked up): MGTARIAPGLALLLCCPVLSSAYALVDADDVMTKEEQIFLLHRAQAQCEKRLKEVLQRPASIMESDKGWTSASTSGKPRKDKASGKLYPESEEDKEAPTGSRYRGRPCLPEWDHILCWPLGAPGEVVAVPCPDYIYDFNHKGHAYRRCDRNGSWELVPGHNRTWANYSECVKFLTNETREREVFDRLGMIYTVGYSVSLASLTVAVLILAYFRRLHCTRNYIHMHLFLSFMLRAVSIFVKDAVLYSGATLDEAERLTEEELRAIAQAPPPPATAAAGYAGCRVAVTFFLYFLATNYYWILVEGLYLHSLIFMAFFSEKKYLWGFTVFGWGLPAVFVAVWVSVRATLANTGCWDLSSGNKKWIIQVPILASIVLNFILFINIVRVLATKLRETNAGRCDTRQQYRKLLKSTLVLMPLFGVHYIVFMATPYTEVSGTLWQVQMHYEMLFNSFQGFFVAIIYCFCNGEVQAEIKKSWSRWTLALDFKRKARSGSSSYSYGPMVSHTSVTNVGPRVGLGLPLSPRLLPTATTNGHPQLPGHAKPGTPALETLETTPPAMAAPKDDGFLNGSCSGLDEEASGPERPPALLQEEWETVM
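HEK-293-derived GP2 cells expressing PTHR1 and a GloSensor cAMP reporter, 3,000/well, plated overnight, given luciferin plus IBMX (each 0.5 mM as added) for 1 h at 37 °C, then compound for 1 h at 37 °C. Luminescence was read after 15 min at room temperature.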
* marks the source's active call; other numbers are inactive results; i = inactive; ? = inconclusive; . = not tested or not shown; [ ] = dose if it differs, or a comment. Shown are actives, neighbours in structure and some others; about 2.4% of the full set was active somewhere. Unless noted, the call rests on the fitted dose curve; in most records, active means well fitted curve in the direction sought with a large enough effect; inconclusive means small, poorly fitted or top-dose-only effect, or another doubt; inactive means no such curve, though single readings can be large; an effect the other way counts as inactive or inconclusive.

SMILES	TRHR agonist	GLP1R ag	TRHR enhancer	HEK293 tox	GLP1R inv ag	PTHR1 ag
CCOCCCNC(=O)C1(O)c2ccccc2NC(=O)N1c1ccc(Cl)c(Cl)c1 (stereo not given)	-0.4	4.2%	5.0	22.6%	-1.1%	-20.1%
COc1ccc(CC(=O)Nc2cc(S(=O)(=O)N3CCCCC3)ccc2C)cc1OC	0.5	6.4%	14.5	8.6%	-21.0%	-19.1%
COc1ccc(N2C(=O)C3C4C=CC(CC4)C3C2=O)c([N+](=O)[O-])c1 (stereo not given)	-0.4	3.8%	39.0*	3.4%	0.0%	i
O=C(Nc1ccc2c(c1)OCO2)c1cc(C2CCCCN2C(=O)c2ccc3c(c2)CCO3)on1 (stereo not given)	.	-2.4%	.	0.2%	10µM*	-21.7%
N#CC1=C(N)Oc2cc(O)c(Cl)cc2C1c1ccccc1F (stereo not given)	55.3*	6.8%	7.6	203.1%	-7.7%	-2.9%
COc1ccc(NC(=O)c2cccc(N3C(=O)NC4CC3(C)Oc3ccccc34)c2)cc1 (stereo not given)	-1.1	-3.9%	-14.2	-28.7%	3.98µM*	i
CN(C)CC(C(=O)c1ccccc1)c1ccccc1 (stereo not given)	-1.0	-42.0%	1.7	8.91µM*	13.0%	-28.4%
COc1ccc(CCc2ccc3ccccc3n2)cc1	.	22.9%	.	-7.3%	10µM*	-28.8%
CC1CCCC(NC(=O)COC(=O)c2ccccc2Sc2ccccc2C#N)C1C (stereo not given)	-0.2	2.8%	30.2*	6.0%	6.2%	-6.9%
CC(C)OC(=O)c1nn2c(C(F)(F)F)cc(-c3ccc(Br)o3)nc2c1Br	1.8	-15.5%	8.3	5.0%	2.7%	-13.6%[57.5 µM]
Cc1nn(C(C)C(=O)NCCN2CCCCCC2)c(=O)c2nn(-c3ccccc3)c(C)c12 (stereo not given)	0.2	9.8%	30.3*	9.1%	2.7%	i
COC(=O)c1cnn(-c2nc(OC)cc(OC)n2)c1C	-0.1	-0.5%	4.1	6.8%	-0.9%	-20.0%
Cc1ccc(N2C(=O)CC(c3ccsc3)C3=C2CC(C)(C)CC3=O)cc1 (stereo not given)	.	4.8%	.	-1.6%	-1.1%	i
O=C(NOCc1ccccc1)c1ccc(Cl)cc1	0.2	-1.4%	1.5	-13.5%	?	-5.3%
O=C(CSc1nc2ccccc2s1)N1N=C(c2cccs2)CC1c1ccc(F)cc1 (stereo not given)	1.0	-7.4%	-4.5	-2.5%	3.98µM*	-7.3%
Cc1ccsc1C(=O)C1CCCN(Cc2cccn2-c2ccc(Cl)cn2)C1 (stereo not given)	2.0	-5.8%	-5.7	?	?	-35.0%
C=CCNc1nc(NCc2ccc(NC(C)=O)cc2)c2sc(-c3ccccc3)cc2n1	.	-9.5%	.	?	?	-10.9%
CCOc1ccc(CCNC(c2nnc(-c3ccccc3)o2)c2ccccc2Cl)cc1OCC (stereo not given)	4.3	.	-1.0	-0.7%	10µM*	-47.2%
CC(=O)c1c(C)[nH]c(C(=O)N2CCN(S(=O)(=O)c3ccc(C)cc3C)CC2)c1C	-0.4	-3.8%	6.2	-3.7%	4.5%	-37.0%
COc1cc(Nc2c(C#N)cnc3cc(OCCCN4CCN(C)CC4)c(OC)cc23)c(Cl)cc1Cl	.	6.2%	.	.	.	.
Cc1ccc(C(=O)COC(=O)c2cnccn2)cc1[N+](=O)[O-]	0.4	-0.4%	-2.4	-5.7%	-21.5%	-12.7%
Cc1cc(C)c(S(=O)(=O)Cc2ccccc2)c(OC(C)C)n1	-1.5	12.8%	16.9	-3.7%	?	-7.1%
CC(=O)Oc1ccc2c(C)c(CC(=O)N3CCN(C(=O)C4COc5ccccc5O4)CC3)c(=O)oc2c1C (stereo not given)	-0.4	4.6%	0.9	i	-14.4%	-18.6%
Cc1cc(C)n(-c2nc3c(c(=O)n(C)c(=O)n3C)n2Cc2cccc(Br)c2)n1	.	0.4%	.	-3.4%	2.6%	i
O=C(CC1C(=O)NCCN1C(=O)Nc1ccc(Cl)cc1)Nc1ccc(F)cc1 (stereo not given)	0.5	6.5%	-3.8	-9.9%	11.2µM*	13.7%
SMILES	TRHR agonist	GLP1R ag	TRHR enhancer	HEK293 tox	GLP1R inv ag	PTHR1 ag
Cc1cc(/C=C2\NC(=S)N(C)C2=O)ccc1N1CCCC1	141.9*	21.4%	32.4*	?	3.0%	-26.0%
CCCCOc1ccc(S(=O)(=O)N2CCN(c3ccccc3OCC)CC2)cc1	0.1	.	32.2*	0.9%	11.6%	i
CCOC(=O)c1c(C)nc2ccc(Cl)cc2c1-c1ccccc1	0.0	?	2.9	-6.5%	10µM*	i
CCOc1ncccc1C(=O)OCC(=O)Nc1ccc(C)c(S(=O)(=O)N(C)C)c1	-0.5	27.5%	36.1*	-2.0%	30.7%	-10.0%
O=C(c1cc2sccc2n1Cc1ccc(F)cc1)N1CCN(c2nc3ccccc3s2)CC1	0.7	-6.3%	-1.3	-25.1%	4.47µM*	-22.8%[57.5 µM]
CC1CCN(S(=O)(=O)c2ccc(NC(=O)C3CCN(C(=O)c4ccco4)CC3)cc2)CC1	0.8	8.6%	-6.9	14.2%	2.82µM*	-16.4%
O=C(CN1CCN(CC(=O)Nc2ccccc2F)CC1)Nc1cccc(F)c1	0.6	7.2%	-4.5	-8.3%	7.6%	-8.3%
OCc1ccnc2c(O)cccc12	-1.1	-6.5%	-1.6	?	8.91µM*	-3.2%
O=C1SC(SCc2ccccc2)=N/C1=C\c1ccco1	0.2	4.1%	5.0	9.2%	1.1%	0.316µM*
COc1ccc(-c2coc3c(C(=O)NCCN(C)C)cccc23)c(C)c1	.	2.8%	.	5.0%	11.2µM*	i
COc1ccc(NC(=O)/C(C#N)=C\c2ccc(N3CCOCC3)o2)cc1	74.6*	11.5%	0.6	-9.0%	28.7%	-26.2%
CC(C)(C)c1ccc(OCCOc2ccc(C(C)(C)C)cc2NC=O)c(NC=O)c1	1.5	5.0%	26.4	4.1%	4.47µM*	-51.6%
CC(C)c1ccc(NC(=O)C(c2ccc3c(c2)OCO3)N2CCN(C(=O)c3ccco3)CC2)cc1 (stereo not given)	0.7	0.6%	-2.3	-28.6%	10µM*	i
CCNC(=S)N(CCc1c(C)[nH]c2ccc(C)cc12)Cc1cc(OC)c(OC)c(OC)c1	2.8	6.3%	1.5	-19.7%	?	-23.8%
